The nature of assay [1]: qHTS assay to identify small molecule antagonists of the estrogen related receptor (ERR) signaling pathway from Tox21 library - cell viability counter screen (AID 1224834). Also: nearly all actives have a fitted effect of over 30% in size. An outline of the steps:
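Cytotoxicity of test substances is gauged in the same ERR cells used for the antagonist screen, after 17.5 h of compound treatment at 37 C, by CellTiter-Fluor fluorescence measured after 30 min.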
For orientation: In qHTS, concentration-response curves come from the screen itself.

Assay [2] can be described thus: qHTS assay to identify small molecule agonists of the constitutive androstane receptor (CAR) signaling pathway - cell viability counter screen (AID 1224836). Also: nearly all actives have a fitted effect of over 45% in size. An outline of the steps: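 Cells were seeded and incubated 4 hrs. Compounds were added across 15 concentrations together with PK11195 at 0.75 uM final. Plates were incubated 23 hrs at 37 C. CellTiter-Fluor was added and fluorescence measured.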

The nature of assay [3]: qHTS assay to identify small molecule antagonists of the constitutive androstane receptor (CAR) signaling pathway - cell viability counter screen (AID 1224837). Also: nearly all actives have a fitted effect of over 45% in size. An outline of the steps:
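Multiplexed cytotoxicity read-out for the CAR antagonist screen: double-stable HepG2-CYP2B6-hCAR cells co-treated with 50 nM CITCO (final) and compound over 15 concentrations, incubated 23 hr, then assessed by CellTiter-Fluor fluorescence.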

Assay [4] addresses Nuclear receptor subfamily 1 group I member 3 (Homo sapiens) (UniProt Q14994). In words: qHTS assay to identify small molecule antagonists of the constitutive androstane receptor (CAR) signaling pathway (AID 1224838). Also: nearly all actives have a fitted effect of over 40% in size. The essentials: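 Compounds were titrated across 15 concentrations onto HepG2 cells double-stably expressing hCAR and a CYP2B6-2.2kb reporter, together with 50 nM CITCO (final). After 24 h at 37 C, luciferase activity was measured by luminescence.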

Assay [5] shares this target. In words: qHTS assay to identify small molecule agonists of the constitutive androstane receptor (CAR) signaling pathway (AID 1224839). Also: nearly all actives have a fitted effect of over 15% in size. An outline of the steps: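 Cells were plated and incubated 4 hrs, then dosed with compounds at 15 concentrations. PK11195 was added to 0.75 uM final. After 24 hrs at 37 C, luciferase luminescence was measured.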
Assay [6] can be described thus: qHTS assay to identify small molecule antagonists of the estrogen related receptor signaling pathway with the pleiotropic PPARgamma coactivator (PGC) from Tox21 10K library (AID 1224841; call rule not given here; also: actives are mostly falling curves and most rising ones were filed inactive; nearly all actives have a fitted effect of over 50% in size). An outline of the steps:
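Antagonism in this quantitative HTS is taken from loss of luciferase signal in PGC/ERR cells. Cells (2,000/well) are treated with compounds in DMSO after a 6 h settling period and read by One-Glo luminescence after 18 h.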

Assay [7] in a line: qHTS assay to identify small molecule agonists of the estrogen related receptor signaling pathway with the pleiotropic PPARgamma coactivator (PGC) from Tox21 10K library (AID 1224842). Also: nearly all actives have a fitted effect of over 15% in size. The essentials: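 PGC/ERR reporter cell line, 2,000 cells per well, incubated 6 h at 37 C before 23 nL compound in DMSO was added. After 18 h at 37 C, One-Glo luminescence read following 30 min at room temperature.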

Assay [8] is described as follows: qHTS assay to identify small molecule antagonists of the estrogen related receptor signaling pathway with the pleiotropic PPARgamma coactivator (PGC) from Tox21 10K library - cell viability counter screen (AID 1224840; active = well fitted cell-killing curve with a large enough effect in the repeat runs, not every such curve was filed as active; also: nearly all actives have a fitted effect of over 40% in size). An outline of the steps: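 Step one, plate 2,000 PGC/ERR cells per well; step two, incubate 6 h at 37 C/5% CO2; step three, pin-transfer compounds; step four, incubate 17.5 h; step five, add CellTiter-Fluor and read fluorescence after 30 min.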

For assay [9], the target named is Luciferin 4-monooxygenase (Photinus pyralis) (UniProt P08659). Description: qHTS assay to identify small molecule inhibitors of firefly luciferase (AID 1224835). Also: nearly all actives have a fitted effect of over 25% in size. An outline of the steps: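 Biochemical qHTS: compounds run as interplate titrations against purified firefly enzyme, with D-luciferin and ATP each at its KM concentration. Light output recorded by CCD imaging.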

Inconclusive results are not listed. A number with no mark means an inactive call. Activity calls are given as the source filed them. Unless noted, calls follow the shape of the dose curve; as a rule, active = well fitted curve in the direction sought with a large enough effect in the repeat runs; inconclusive = weak or mixed curves; inactive = no such curve, though single readings can be large; an effect the other way counts as inactive or inconclusive.
Potency is read from the fitted curve at half-maximal effect.

Nuclear receptor subfamily 1 group I member 3 (Homo sapiens), sequence (Q14994 whole entry, looked up): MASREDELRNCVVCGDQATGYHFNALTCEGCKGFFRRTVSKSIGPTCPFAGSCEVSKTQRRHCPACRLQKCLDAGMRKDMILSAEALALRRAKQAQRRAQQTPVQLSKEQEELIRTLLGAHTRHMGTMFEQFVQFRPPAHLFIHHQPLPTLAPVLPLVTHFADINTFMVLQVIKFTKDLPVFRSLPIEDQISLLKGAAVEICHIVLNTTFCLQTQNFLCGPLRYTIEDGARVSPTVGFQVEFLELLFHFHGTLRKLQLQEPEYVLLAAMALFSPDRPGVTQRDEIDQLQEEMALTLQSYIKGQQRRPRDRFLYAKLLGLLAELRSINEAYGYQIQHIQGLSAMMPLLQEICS
Luciferin 4-monooxygenase (Photinus pyralis), sequence (P08659 whole entry, looked up): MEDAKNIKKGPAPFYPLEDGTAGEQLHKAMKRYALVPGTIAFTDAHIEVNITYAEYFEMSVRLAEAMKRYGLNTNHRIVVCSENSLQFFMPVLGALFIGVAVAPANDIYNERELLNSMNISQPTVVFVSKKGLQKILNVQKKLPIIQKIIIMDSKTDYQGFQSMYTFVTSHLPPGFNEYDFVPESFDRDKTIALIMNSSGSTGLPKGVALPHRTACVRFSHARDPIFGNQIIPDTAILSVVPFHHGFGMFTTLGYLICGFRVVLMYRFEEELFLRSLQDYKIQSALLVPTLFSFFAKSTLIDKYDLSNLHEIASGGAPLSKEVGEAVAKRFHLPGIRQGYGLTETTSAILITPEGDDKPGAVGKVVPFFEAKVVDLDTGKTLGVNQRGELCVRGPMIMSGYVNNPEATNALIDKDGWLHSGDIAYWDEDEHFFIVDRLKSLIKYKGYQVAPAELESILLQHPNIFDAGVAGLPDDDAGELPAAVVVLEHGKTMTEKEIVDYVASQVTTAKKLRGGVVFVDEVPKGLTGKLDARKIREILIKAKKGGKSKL

`CCC(=O)OC/C=C/c1ccccc1`: the Potency entry in assay [1], in [2], in assay [3], in [4] and in [5] was “inactive” in each case.

`Cc1ccc(Nc2nccc(N(C)c3ccc4c(C)n(C)nc4c3)n2)cc1S(N)(=O)=O`: the Potency in assay [1] was 29.8 µM (active); in assay [5], 4.73 µM (active); in assay [6], 23.7 µM (active). For the same molecule, the Potency result in [2], in [3], in [4] and in assay [7] was “inactive” each time.

As for `CC(C)(C)C(=O)O`, the Potency result in assay [1], in assay [2], in [3], in assay [4], in assay [5] and in assay [8] was “inactive” in each case. Besides, the Potency entry in assay [6] and in assay [7] was “inactive” in each case.

Turning to `CC(CCO)CCc1ccccc1` (centres undefined), the Potency entry in assay [1], in assay [2] and in [3] was “inactive” in each case.

As to `O=C1OCCN1/N=C/c1ccc([N+](=O)[O-])o1`, the Potency entry in assay [1], in assay [2], in assay [4] and in assay [5] was “inactive” throughout.

As for `CC(C)(C)CC(C)(C)c1ccc(OCCO)cc1`, the Potency in assay [1] was 48.3 µM (active); in [2] it was 48.3 µM (active); in [3], 43 µM (active); in [8] it was 54.2 µM (active); in assay [6] it was 19.2 µM (active). Moreover, the Potency result in assay [7] is “inactive”.

`C=CCNc1nc(NCC=C)nc(N2CCN(C(c3ccc(F)cc3)c3ccc(F)cc3)CC2)n1`: the Potency entry in assay [1], in assay [2], in assay [3], in [4], in assay [5] and in assay [8] was “inactive” each time.

As to `CNCCCC1c2ccccc2C=Cc2ccccc21`, in [1], the Potency is 29.8 µM (active). In addition, the Potency entry in [9] and in [6] was “inactive” throughout.

As for `CN(C)C(=O)Nc1ccc(Oc2ccc(Cl)cc2)cc1`, the Potency entry in assay [1], in assay [2], in assay [3], in [4], in assay [8] and in assay [7] was “inactive” throughout. In addition, the Potency in assay [5] is 30.6 µM (active).

As for `CSc1ccc(Oc2ccc(S(N)(=O)=O)cc2CN(C)C)cc1C`, the Potency result in [1], in [2], in [3], in [4], in [5] and in assay [8] was “inactive” each time. In assay [6], the Potency result was “inactive”.

In the case of `O=C1NCCN1`, the Potency result in assay [1], in assay [2], in [3], in [6] and in assay [7] was “inactive” in each case.

Turning to `CC1(C)C(=O)N(Br)C(=O)N1Cl`, the Potency result in assay [1], in assay [2], in [3], in assay [4], in assay [5] and in [8] was “inactive” each time. The Potency entry in assay [6] and in [7] was “inactive” each time.

On to `COc1ccc(CCC(=O)c2c(O)cc(O[C@@H]3O[C@H](CO)[C@@H](O)[C@H](O)[C@H]3O[C@@H]3O[C@@H](C)[C@H](O)[C@@H](O)[C@H]3O)cc2O)cc1O`, for which the Potency result in assay [1], in assay [2], in assay [3], in assay [8], in assay [6] and in assay [7] was “inactive” throughout.

Regarding `CC(Cl)C(Cl)Cl` (centres undefined), the Potency result in assay [1], in [2] and in [3] was “inactive” in each case.

Regarding `CNC(=S)NC`, the Potency entry in assay [1], in assay [2], in assay [3], in assay [5] and in assay [8] was “inactive” each time.

`CC(C)(C)C(=O)C(Oc1ccc(Cl)cc1)n1ccnc1` (centres undefined): the Potency result in assay [1], in [2], in assay [3], in [4], in [5] and in assay [8] was “inactive” in each case. Also, the Potency entry in [7] was “inactive”.

In the case of `CC(=O)OCC(=O)[C@@]12OC(C)(C)O[C@@H]1C[C@H]1[C@@H]3C[C@H](F)C4=CC(=O)C=C[C@]4(C)[C@@]3(F)[C@@H](O)C[C@@]12C`, the Potency result in [1], in assay [2], in assay [3], in assay [4] and in assay [8] was “inactive” in each case.

Regarding `O=S1OCCO1`, the Potency entry in assay [1], in assay [2], in assay [3], in assay [8], in assay [6] and in assay [7] was “inactive” throughout.

For the molecule `C[N+]1(C)CCC(=C(c2ccccc2)c2ccccc2)CC1`, the Potency result in [1], in assay [2], in assay [3], in assay [4], in assay [5] and in [8] was “inactive” throughout. Moreover, the Potency entry in assay [6] and in assay [7] was “inactive” throughout.

As to `C(=C\c1ccccc1)/CN1CCN(C(c2ccccc2)c2ccccc2)CC1`, the Potency result in assay [1], in assay [2], in assay [3], in assay [4], in assay [5] and in [8] was “inactive” in each case.

On to `CN(C(=O)C(Cl)Cl)c1ccc(OC(=O)c2ccco2)cc1`, for which the Potency entry in assay [1], in assay [2], in assay [3], in assay [4], in [5] and in assay [8] was “inactive” each time.

`CCC(C)(C)C1CCC(O)CC1` (centres undefined): the Potency result in [1], in assay [2], in [3], in assay [4], in assay [5] and in assay [8] was “inactive” throughout.

`CN1CCN(CCCN2c3ccccc3Sc3ccc(S(=O)(=O)N(C)C)cc32)CC1`: the Potency in assay [1] is 26.6 µM (active). The Potency result in assay [9], in assay [5] and in assay [7] was “inactive” in each case.

As to `COc1cc2c(N3CCN(C(=O)Nc4ccc(OC(C)C)cc4)CC3)ncnc2cc1OCCCN1CCCCC1`, the Potency in assay [1] is 29.8 µM (active); in [4], 15 µM (active); in [8], 29.8 µM (active); in assay [7] it was 33.5 µM (active). For the same molecule, the Potency entry in assay [9], in [5] and in [6] was “inactive” in each case.

Take `NC(=O)Cn1c(=O)cc(CCN2CCN(c3nccc4sccc34)CC2)c2ccc(F)cc21`: the Potency in assay [1] is 48.6 µM (active); in assay [9], 44.8 µM (active); in assay [6], 61.1 µM (active). Also, the Potency entry in assay [7] was “inactive”.

Turning to `CCOCCn1c(C2CCN(CCc3ccc(C(C)(C)C(=O)O)cc3)CC2)nc2ccccc21`, the Potency result in assay [1], in [2], in assay [3] and in [8] was “inactive” in each case.

For `O=C(CCCN1CCN(c2ccc(F)cc2)CC1)NC1c2ccccc2CSc2ccccc21` (centres undefined), the Potency result in [1], in assay [9], in [5] and in assay [8] was “inactive” in each case. In assay [4], the Potency is 29.8 µM (active).

Regarding `NC(=O)Nc1ccc(Cl)cc1`, the Potency result in [1], in assay [2], in assay [3], in [4], in assay [5] and in [8] was “inactive” throughout. The Potency result in assay [6] and in assay [7] was “inactive” throughout.

The values are drawn from PubChem BioAssay (Tox21).
